Assay outcomes (PubChem)
PKA-R2B act = PKA-R2B complex activation; PKA-R2B holoenzyme dissociation, Cy5-IP20 fluorescence polarization; R2B truncated from residue 108, S112A mutant; 0% DMSO only, 100% 113 µM cGMP; hit rate 0.079% among 340,000; AID 504700; activation, % at 11.4 µM; P22694+P31323;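 active = activation above a cutoff set at the mean over all compounds plus 3 SD, cut at about 18% in these data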;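 also: higher means more holoenzyme dissociation and a rise in polarization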
Target sequence (P31323 whole entry, looked up, other chains not shown, the tested form may be a part): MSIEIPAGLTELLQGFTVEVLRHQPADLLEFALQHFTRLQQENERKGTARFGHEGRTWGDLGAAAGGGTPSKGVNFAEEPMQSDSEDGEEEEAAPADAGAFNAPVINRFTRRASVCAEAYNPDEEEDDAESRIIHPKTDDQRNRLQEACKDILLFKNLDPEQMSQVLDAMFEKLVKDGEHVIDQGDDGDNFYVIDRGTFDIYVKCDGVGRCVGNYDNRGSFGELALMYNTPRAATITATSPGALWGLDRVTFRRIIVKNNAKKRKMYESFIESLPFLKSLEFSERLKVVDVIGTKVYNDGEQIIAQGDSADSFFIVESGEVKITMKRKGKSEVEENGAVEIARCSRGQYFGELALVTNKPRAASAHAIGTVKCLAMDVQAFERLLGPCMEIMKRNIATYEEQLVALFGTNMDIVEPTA
Rpn11 block = inhibitors of human proteasome Rpn11. O00487. human 26S proteasome, Ub4-pepOG fluorescence polarization; 20S core pre-blocked with epoxomicin. calls only at 20 µM. hit rate 0.59% among 360,000. AID 588493;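 active = inhibition at 20 µM, scaled to each plate's controls, above about 33%, limit read from the data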
PKA-R1A act = activates the PKA-R1A holoenzyme complex. P00514+P68181. PKA-R1A dissociation, Cy5-IP20 fluorescence polarization; scaled: DMSO 0%, 113 µM cGMP 100%. activation, % at 11.4 µM. hit rate 0.083% among 340,000;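 active = percent activation above the mean of all tested compounds plus 3 SD, cut at about 19% in these data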;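 also: higher means more PKAc released from R1A so a rise in polarization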
Neddyl block = inhibitors of human cullin neddylation; TR-FRET cullin neddylation, biochemical; AID 651699; inhibition, % at 25 µM; hit rate 0.58% among 360,000; P61081+Q13564; in the data active = inhibition above about 36%
R2B FP artifact = counter-screen for PKA-R2B activators: fluorescence polarization artifacts | shares compounds with PKA-R2B act | FP artifact counterscreen | activation, % at 11.4 µM | hit rate 6% among 270 | AID 504796; in the data active = activation above about 20%;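 also: Cy5 labelled IP20 peptide probe with compound but no PKA protein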
PKA-R2B confirm = confirmation of human PKA-R2B complex activators; fluorescence polarization, activation; activation, % at 11.4 µM; shares compounds with PKA-R2B act; hit rate 9% among 270; AID 504797; in the data active = activation above about 19%
Target sequence (P31323 whole entry, looked up): as the sequence (P31323 whole entry, looked up, other chains not shown, the tested form may be a part) above
An asterisk follows results filed as active; i = inactive; x = no result shown. A selection: hits, their analogues and other compounds. The true share with any hit is near 1.3%.

SMILES | PKA-R2B act | Rpn11 block | PKA-R1A act | Neddyl block | R2B FP artifact | PKA-R2B confirm
Brc1ccc(/C=N/Nc2ncnc3c2cnn3Cc2ccccc2)cc1 | 22* | i | -4 | 6 | -1 | 3
NS(=O)(=O)c1ccc(CCNC(=O)c2ccc(Cl)c(S(=O)(=O)N3CCCCC3)c2)cc1 | 18* | i | 0 | 2 | 4 | 6
Cc1ccc2c(CC(=O)O)coc2c1 | 19* | i | 8 | -3 | 0 | -1
CC(NC(=O)Cc1ccc(F)cc1)c1ccc(F)cc1 (stereo not drawn) | 19* | i | 2 | 11 | 1 | 6
O=C(Nc1ccn(CCCNCCCN2CCCC2=O)c(=O)n1)OCc1ccccc1 | -7 | i | -7 | 5 | x | x
O=C(CN1C(=O)NC2(CCc3ccccc32)C1=O)NCc1cccc(C(F)(F)F)c1 (stereo not drawn) | -2 | i | -4 | -11 | x | x
Cc1ccc(C(=O)NC(Cc2cccc(C(F)(F)F)c2)C(=O)O)cc1 (stereo not drawn) | -2 | i | 3 | 5 | x | x
O=S(=O)(Nc1cc2nc3ccccc3nc2n1Cc1ccccc1)c1ccc(Cl)cc1 | 22* | i | -5 | 2 | 1 | 7
COC(=O)CN1C(=S)N(C)C(=O)C1CC(=O)Nc1ccccc1 (stereo not drawn) | 21* | i | -13 | 0 | -1 | -1
COc1ccc(S(=O)(=O)Nc2ccc(NC(C)=O)cc2)cc1Br | 22* | i | 2 | 9 | 2 | 3
CCc1nc2c(OCc3cccc(OC)c3)cccn2c1N(C)C(=O)c1ccccc1F | x | i | x | -1 | x | x
COc1ccc(OC)c(CCNC(=O)CN2C(=O)COc3ccc(S(=O)(=O)N4CCOCC4)cc32)c1 | 0 | i | -11 | 0 | x | x
O=C(O)c1cccc(NC2=C(Cl)C(=O)c3ccccc3C2=O)c1 | 22* | i | 9 | -20 | 1 | 0
COc1ccc(C(C(=O)NC(C)(C)C)N(C(=O)CCC(=O)Nc2cc(C)on2)c2ccc(C)c(C)c2)cc1 (stereo not drawn) | -1 | i | 6 | 6 | x | x
CCOc1c(CNCCNC(=O)c2nonc2N)cccc1OC | 19* | i | 4 | 12 | 2 | 6
O=C(N/N=C/c1cccc(OC(=O)c2cccc(Br)c2)c1)c1ccncc1 | -12 | i | -24 | -15 | x | x
Cc1ccc(C(=O)Nc2c(-c3ccc(Cl)cc3)[nH][nH]c2=O)cc1 | x | i | x | 2 | x | x
Cc1ccc(C(C)C)c(O)c1C(=O)O | 19* | i | -4 | 16 | 5 | 2
CC(=O)N1CCCC(C(=O)c2ccc3c4c(cccc24)CC3)C1 (stereo not drawn) | 25* | i | 1 | x | 2 | 0
O=C(NC1CCCCC1)c1ccc(Br)o1 | 18* | i | -9 | 4 | -3 | 2
Cc1ccc(N2C(=O)CCC(C(=O)O)C2c2cccs2)cc1 (stereo not drawn) | -9 | i | 7 | -4 | x | x
COc1ccc(NC(=O)CN2CCCCCC2)cc1OC | 9 | i | -6 | -6 | x | x
OCC1CCCN(C(=S)Nc2ccc(Nc3ccccc3)cc2)C1 (stereo not drawn) | -4 | i | 12 | 1 | x | x
CN(C)S(=O)(=O)c1cccc(-c2cn3ccccc3n2)c1 | 19* | i | 4 | 30 | 5 | 4
CC(=O)c1ccc(OCC(=O)Nc2nnc(C3CC3)s2)cc1 | 20* | i | 0 | 5 | 5 | 2
SMILES | PKA-R2B act | Rpn11 block | PKA-R1A act | Neddyl block | R2B FP artifact | PKA-R2B confirm
COc1cc(/C=C/C(=O)OCC(=O)NCc2ccco2)ccc1O | -15 | i | 7 | 20 | x | x
O=C(COC(=O)c1ccccc1O)NC1CCCc2ccccc21 (stereo not drawn) | 21* | i | 1 | -25 | 2 | 5
CCc1nc2ccccc2c(C(=O)OCC(=O)NCCCN2CCCC2=O)c1C | 19* | i | 7 | -2 | 0 | -3
COc1ccc(S(=O)(=O)N(C)CC(=O)Nc2ccc(C)cc2)cc1OC | -1 | i | 6 | 11 | x | x
CCOc1cc(/C=N/n2c(C)nc3ccccc3c2=O)ccc1O | 20* | i | -10 | -1 | 2 | 3
O=C(c1cccs1)N1CCC(c2nc3c(nnn3Cc3c(Cl)cccc3Cl)c(=O)[nH]2)CC1 | 4 | i | 5 | -63 | x | x
Cc1cccn2c(=O)c(C=Nc3ccc(Cl)cc3)c(NCCO)nc12 | -9 | i | -11 | 35 | x | x
CCn1c(C)nc2cc(C(=O)N3N=C(CCOC)CC3(O)C(F)(F)F)ccc21 (stereo not drawn) | -5 | i | -10 | 12 | x | x
COc1ccc(NC(=O)c2cc(-c3ccco3)nc3ccccc23)cn1 | -16 | i | 0 | 19 | x | x
